Screens (PubChem BioAssay)
Pf growth 96h: inhibits malaria parasite growth, 96 h; P. falciparum luciferase reporter growth, 96 h; Potency, µM (doses to about 28.7 µM), most hits filed as inhibitors; actives 6.9% (n = 320,000)
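Two parasite generations (96 h, 37 C, 5% CO2) of compound exposure in infected erythrocytes (0.05% parasitemia, 2% hematocrit). Luciferase-reporter P. falciparum; decreased luminescence indicates inhibited growth, aimed at apicoplast-acting delayed death.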
SARS PLP yeast: inhibitors of SARS-CoV papain-like protease in yeast. AID 485353. Potency, µM (doses to about 32.9 µM), usual class: activators. S. cerevisiae expressing SARS-CoV PLpro, growth rescue. actives 0.19% (n = 330,000); calls by dose curve; also: nearly all actives have a fitted effect of over 55% in size
Pf growth 48h: inhibits P. falciparum growth in the first generation, 48 h; P. falciparum luciferase growth in erythrocytes, 48 h; Potency, µM (titrated, usually from 28.7 µM), usual class: inhibitors; actives 5.9% (n = 310,000)
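Compounds are pin-transferred into medium, infected erythrocytes (2% hematocrit, 0.1% parasitemia final) are added, and plates sit one parasite generation at 37 C in 5% CO2. Detection reagent is then added and luminescence measured.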
HCMV antiviral: human cytomegalovirus inhibition | actives 4.5% (n = 410,000) | AID 1259415 | activity change, negative = inhibition, % at 57.5 µM | HFF cells, HCMV-luciferase reporter, 72 h; stronger effect = lower value; in the data active = activity change below about -60%; inconclusive = no clear call, values can overlap the other calls; inactive = above about -39%
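Human foreskin fibroblasts infected with luciferase-reporter HCMV at MOI 1 PFU/cell, compounds at two doses. Luciferase measured 72 h post infection; normalized to buffer-only basal and Salinomycin (10uM) controls.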
Sm TGR inh: inhibitors of Schistosoma mansoni thioredoxin glutathione reductase; AID 485364; actives 3% (n = 360,000); Potency, µM (highest dose often 114 µM), most hits filed as inhibitors; purified TGR, DTNB reduction, TNB absorbance 405 nm; also: nearly all actives have a fitted effect of over 60% in size
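Kinetic colorimetric format: TGR-catalysed, NADPH-driven DTNB reduction monitored via TNB absorbance. Enzyme dispensed at 20 nM; compound exposure 15 min at room temperature before reaction start.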
HCV inh: blocks hepatitis C virus. Potency, µM (series often up to 41.8 µM), hits mostly inhibitors. AID 651820. actives 3.4% (n = 340,000). Huh7.5.1 HCVcc-Cre infection, luciferase reporter, 44 h
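Seed cells (1,000/well) for 4 h; treat with compound and infect with HCVcc-Cre, moi about 0.5. Incubate 44 h, then detect luciferase activity.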
Large screens that a line does not name were inactive. Hits are enriched below; roughly 15% of the tested compounds scored in any of these assays. Unless noted, calls follow the shape of the dose curve; as a rule, active = well fitted curve in the direction sought with a large enough effect; inconclusive = small, poorly fitted or top-dose-only effect, or another doubt; inactive = no such curve, though single readings can be large; an effect the other way counts as inactive or inconclusive.

CCOc1ccc(CCNS(=O)(=O)c2ccc3c(c2)N(C(C)=O)CCO3)cc1OCC	none
Oc1c(Br)cc(/C=N/Nc2ccc(Cl)nn2)cc1Br	Pf growth 96h 1µM, Pf growth 48h 0.52µM
C=C(C)CN(CC)C(=O)CSc1ccc(S(=O)(=O)N2CCN(Cc3ccccc3)CC2)cn1	Pf growth 96h 8.3µM, Pf growth 48h inconclusive, HCV inh inconclusive
COc1ccc(NCc2nnc(SCC(=O)c3ccc(OC)cc3)o2)cc1	HCV inh inconclusive (no result: Pf growth 96h)
Cc1occc1-c1nnc(SCC(=O)c2ccc(Cl)cc2)n1CC1CCCO1 (centres undefined)	Sm TGR inh 20µM
COc1ccc(S(=O)(=O)NCc2ccncc2)cc1NC(=O)c1ccccc1F	HCMV antiviral -88, HCV inh inconclusive
CCOC(=O)c1c(C)[nH]c(C(=O)OCC(=O)NCCc2ccc(OCC)c(OCC)c2)c1C	Pf growth 96h inconclusive, Pf growth 48h 13µM, HCV inh inconclusive
CC(=O)Oc1ccc(N2C(=O)C3C4C=CC(C5CC45)C3C2=O)cc1[N+](=O)[O-] (centres undefined)	Sm TGR inh 10µM
COc1ccc(NC(=O)CSc2nnc(-c3cccnc3)n2C)cc1	none
Cc1cccc(-n2ncc(C(=O)NCc3ccccn3)c2C2CCN(C(=O)OC(C)(C)C)CC2)c1	none (no result: Pf growth 96h, SARS PLP yeast, Pf growth 48h, HCV inh)
CCc1ccc(NC(=O)CN2C(=O)CC(c3ccccc3)Sc3ccccc32)cc1 (centres undefined)	none (no result: Pf growth 96h, SARS PLP yeast, Pf growth 48h, HCV inh)
COc1ccc([C@@H]2[C@@H]3C(=O)N(C(C)(C)C)C(=O)[C@@H]3[C@]3(Cc4ccccc4)C(=O)N(c4cccc(Cl)c4)C(=O)N23)cc1	Pf growth 96h 9.3µM, Pf growth 48h 6.6µM
CCC(C)c1ccc(NC(=O)c2c([N+](=O)[O-])cnn2CC)cc1 (centres undefined)	Pf growth 96h 5.22µM
Cc1ccc(NC(=O)COc2coc(CN3CCc4ccccc43)cc2=O)c(C)c1	Pf growth 48h inconclusive, HCV inh inconclusive
O=C(/C=C/c1ccc(S(=O)(=O)N2CCOCC2)cc1)N1CCN(c2ccc(F)cc2)CC1	Pf growth 96h inconclusive, Pf growth 48h 7.4µM, HCMV antiviral -63, Sm TGR inh inconclusive
COc1cc(Cl)c(C)cc1NC(=O)CSc1cc(=O)n(C)c2cc(Cl)ccc12	none (no result: Pf growth 96h, SARS PLP yeast, Pf growth 48h, HCV inh)
CC(=O)NC1=NN(C(C)=O)C(C)(c2ccco2)S1 (centres undefined)	Pf growth 48h inconclusive
O=C(O)c1cc(-c2cccc([N+](=O)[O-])c2)nc2ccccc12	none
COC(=O)c1ccccc1NC(=O)CS(=O)(=O)Cc1nc(-c2ccc(C)cc2)oc1C	Sm TGR inh 25µM (no result: Pf growth 48h)
CCn1c(C)nc2cc(-c3nnc(-c4c(-c5ccccc5)noc4C)o3)ccc21	Pf growth 48h 9.3µM, HCV inh inconclusive
CCOc1ccc(S(=O)(=O)NCc2ccc(F)cc2)c2cccnc12	Pf growth 96h 6.6µM
O=C(CSc1ccccn1)N1CCN(c2ccccc2)CC1	none (no result: Pf growth 96h)
Cc1cccc(CSc2nc3ccncc3n2CC(=O)Nc2cc(C)cc(C)c2)c1	Pf growth 96h 8.28µM
COc1ccc2c(c1)OCC1=C2CCC2(C)C(=O)CC=C12 (centres undefined)	Pf growth 48h inconclusive, Sm TGR inh 20µM, HCV inh inconclusive (no result: HCMV antiviral)
Oc1ccc2c3c1O[C@H]1c4[nH]c5ccccc5c4C[C@@]4(O)C(C2)N(CC2CC2)CC[C@]314	Sm TGR inh 18µM (no result: Pf growth 96h, Pf growth 48h, HCMV antiviral, HCV inh)
CC1(C(=O)NCc2cccnc2)CCC(=O)N1CCc1ccccc1 (centres undefined)	HCMV antiviral -97
Fc1ccccc1CNC(=S)Nc1cccc(C(F)(F)F)c1	Pf growth 48h inconclusive, HCMV antiviral -79, HCV inh inconclusive
Cc1cccc(OCc2nnc(SCC(=O)N(C)C3CCCCC3)o2)c1	Pf growth 48h inconclusive
CCCc1nc2cc(C)c(Br)c(C)n2c1Cc1ccsc1	none (no result: Pf growth 96h, SARS PLP yeast, Pf growth 48h, Sm TGR inh, HCV inh)
O=C1CC(c2ccccc2)Cc2[nH]c(=O)c(-c3nc(-c4ccc(F)cc4)cs3)cc21 (centres undefined)	none (no result: Pf growth 96h, SARS PLP yeast, Pf growth 48h, HCV inh)
NS(=O)(=O)c1ccc(CCNCc2cc(Br)ccc2OCc2ccccc2F)cc1	Pf growth 96h inconclusive, Pf growth 48h inconclusive, HCMV antiviral inconclusive, HCV inh inconclusive
O=C(NCCOc1nc(N2CCCCC2)nc(N2CCOCC2)n1)Nc1ccccc1	SARS PLP yeast inconclusive, HCMV antiviral -77, HCV inh 8.9µM (no result: Pf growth 96h)
COc1ccc(N)cc1-n1c(C)ccc1C	Pf growth 48h inconclusive, HCMV antiviral -65, Sm TGR inh 16µM, HCV inh 0.71µM
CCOc1ccccc1C=NNC(=O)c1cccc2ccccc12	HCV inh inconclusive (no result: Pf growth 96h, SARS PLP yeast, Pf growth 48h, Sm TGR inh)
O=C(Cc1ccc(Cl)cc1)Nc1ncc([N+](=O)[O-])s1	Sm TGR inh inconclusive
O=c1cc(CSc2nnc(Nc3ccccc3)s2)nc2sccn12	Pf growth 48h inconclusive (no result: Pf growth 96h)
Cc1ccc(/C=N/Nc2ncc(Cl)cc2Cl)s1	Pf growth 96h inconclusive, HCMV antiviral -64, HCV inh inconclusive (no result: Pf growth 48h)
Nc1ncc(S(=O)(=O)c2ccc([N+](=O)[O-])cc2)s1	none (no result: Pf growth 96h, SARS PLP yeast, Pf growth 48h, Sm TGR inh)
CCCCC(=O)Nc1cccc(-c2nc3ncccc3o2)c1C	none
CCc1ccccc1NC(=O)CC(C)S(=O)(=O)c1ccc2c(c1)NC(=O)CO2 (centres undefined)	none (no result: Pf growth 96h, SARS PLP yeast, Pf growth 48h, HCV inh)
COc1ccc(C)cc1S(=O)(=O)N1CCCC(C(=O)N2CCN(c3ccccc3F)CC2)C1 (centres undefined)	Pf growth 96h inconclusive, Pf growth 48h 10.4µM, HCV inh inconclusive
